From PubChem BioAssay AID2314 (National Center for Advancing Translational Sciences (NCATS), 2010)
Out of some 300,000 compounds screened, about 37,000 (12%) were called active. Rule as the data show it: active = max response mostly above about 13% (no sharp cut-off); inactive = mostly below about 14%. The entries come from a sample that favours actives as a whole.

Experiment: Cycloheximide Counterscreen for Small Molecule Inhibitors of Shiga Toxin; also: read at 38.3 µM for the half of the compounds with a filed dose; 0% is about no effect
Conditions: cell reporter, cycloheximide protein synthesis inhibition counterscreen; active compounds read high

| SMILES | max response |
| --- | --- |
| O=C(NC1CCCC1)c1cc(-c2ccccc2)on1 | 30.6% (active) |
| COc1ccc(OCc2cccc(C(=O)N3CCCC3)c2)cc1 | 59.3% (active) |
| CCOC(=O)c1c(-c2ccccc2)oc2cc(Br)c(O)c(C=O)c12 | 5.72% (inactive) |
| CC(=O)Oc1ccc(C)cc1N1C(=O)c2ccc(C(=O)O)cc2C1=O | 6.31% (inactive) |
| CCC1C(=O)NCCN1C(=O)c1ccc2nc(Cc3ccc(OC)cc3)oc2c1 (centres undefined) | 16.3% (inactive) |
| O=C(CSc1nnnn1C1CCCC1)N1CCCCC1 | 27% (active) |
| COC(=O)c1scc(C)c1NC(=O)CSc1ccc(Cl)cc1 | -0.926% (inactive) |
| COCCn1cnc2c1c(=O)n(Cc1ccc(Br)cc1)c(=O)n2Cc1ccccc1 | -1.88% (inactive) |
| CCCN1C2CCCC1CC(NC(=O)c1cccc(OC)c1)C2 (centres undefined) | 0.249% (inactive) |
| O=C(Nc1ccnn1C1CCN(Cc2cccc(OCCO)c2)CC1)C1CCCC1 | -3.51% (inactive) |
| Cc1cccc(C)c1OCC(=O)NC(Cc1c[nH]c2ccccc12)C(=O)O (centres undefined) | -0.482% (inactive) |
| Cc1ccc(N2C(=O)C3C4C=CC(CC4)C3C2=O)cc1Br (centres undefined) | 0.748% (inactive) |
| O=C(NCCc1c[nH]c2ccccc12)C(=O)NCC1CCCO1 (centres undefined) | -2.43% (inactive) |
| Cc1ccccc1C1CC(c2cccs2)=NN1S(C)(=O)=O (centres undefined) | -1.48% (inactive) |
| CC(C)c1c(C(=O)N/N=C/c2ccccc2C(=O)O)nnn1-c1nonc1N | 23.4% (inactive) |
| CCOC(=O)C(Cc1ccccc1)NC(=O)CCC(=O)c1ccc(OC)cc1 (centres undefined) | -1.47% (inactive) |
| COc1ccc(-c2nc(CS(=O)CC(=O)NCc3ccccc3)c(C)o2)cc1OC (centres undefined) | 4.98% (inactive) |
| Cc1cc(/C=C(/C#N)C(=O)Nc2ccc(Cl)cc2)c(C)n1-c1cccnc1 | 1.53% (inactive) |
| Cc1ccc(CN(Cc2cccnc2)C(=S)Nc2cc(Cl)ccc2C)cc1 | -1.05% (inactive) |
| CS(=O)(=O)c1ccc2nc(NC(=O)c3ccc(Cl)nc3)sc2c1 | 39.4% (active) |
| C/C(CC(=O)Nc1ccc(N(C)C)cc1)=N\NC(=O)c1ccccc1F | 38.4% (active) |
| Cc1cc(N/C=C\C(=O)c2ccc(Cl)c(Cl)c2)no1 | 11.9% (active) |
| CCOC(=O)C1=C(C)Nc2nc3ccccc3n2C1c1cccs1 (centres undefined) | -3.92% (inactive) |
| COc1ccc(NC(=O)c2cccc(Cl)c2)c[n+]1[O-] | -3.34% (inactive) |

| SMILES | max response |
| --- | --- |
| C=CCCN(C(Cc1ccccc1)C(=O)OC)S(=O)(=O)c1cc(Br)ccc1Br (centres undefined) | -0.573% (inactive) |
| COc1ccc(/C=C2\CCCC3C2=NN(C(=O)c2scnc2C)C3c2ccc(OC)cc2)cc1 (centres undefined) | 11.8% (inactive) |
| OCCNc1nc(Nc2ccc(Cl)c(Cl)c2)nc2ccccc12 | 10.5% (active) |
| CC(=O)Nc1sc2c(c1C(c1cccc(F)c1)N1CCN(CCO)CC1)CCCC2 (centres undefined) | -2.8% (inactive) |
| COC(=O)c1sccc1NC(=O)c1ccc(Cl)cc1 | -0.926% (inactive) |
| O=C(COC(=O)/C=C/c1cccs1)NC1CCCCC1 | -0.796% (inactive) |
| O=C(COC(=O)c1cccc(Br)c1)Nc1cccc2c1C(=O)c1ccccc1C2=O | 25.2% (active) |
| CCOc1ccc(OCc2cccc(C(=O)N(CC)CC)c2)cc1 | 47.9% (active) |
| COc1ccc(CCN2CC(C(=O)NCCN3CCNC3=O)CCC2=O)cc1 (centres undefined) | 7.2% (inactive) |
| Cc1cc(C)cc(NC(=O)C2CCCN(S(=O)(=O)c3ccc4[nH]c(=O)ccc4c3)C2)c1 (centres undefined) | 1.72% (inactive) |
| CCC(=O)NC(=S)Nc1ccc(NC(=O)c2ccco2)c(Cl)c1 | 16.5% (inactive) |
| COc1ccccc1-c1nnc(SCC(=O)N2CC(C)CC(C)C2)o1 (centres undefined) | 1.31% (inactive) |
| COc1cccc(-c2nc3cc(C)ccc3o2)c1 | 47.1% (active) |
| CCc1nc2ccc(C(=O)N3CCN(c4cccc(Cl)c4)CC3)cc2nc1CC | -0.581% (inactive) |
| CCS(=O)(=O)c1ccc2oc(SCC(=O)N3c4ccccc4CC3C)nc2c1 (centres undefined) | -5.84% (inactive) |
| Cn1c(=O)oc2cc(S(=O)(=O)NCCC(=O)NCc3ccccc3Cl)ccc21 | -6.54% (inactive) |
| O=C(O)/C=C/c1cn(Cc2ccccc2)nc1-c1cccs1 | 0.958% (inactive) |
| O=C1CCN(C(=S)NCCc2ccccc2)CC1 | 16% (inactive) |
| Cc1cccc(C)c1NC(=O)CSc1nc2c([nH]1)c(=O)n(C)c(=O)n2C | -6.42% (inactive) |
| CCCOc1ccc(C(=O)NCCc2ccccc2)cc1 | 27% (active) |
| COc1ccc(OCC(=O)Nc2ccc(NC(=O)c3ccco3)c(C)c2)cc1 | 6.17% (inactive) |
| Cc1cccc(NC(=O)Nc2ccc(OCc3ccccc3)cc2)n1 | -4.06% (inactive) |
| COc1ccc(C(=O)NNC(=O)c2cc(C)[nH]n2)cc1 | 3.07% (inactive) |
| O=C(Nc1cccc(S(=O)(=O)Nc2ccc(Cl)cc2)c1)c1ccc2c(c1)OCCO2 | 12.5% (active) |

| SMILES | max response |
| --- | --- |
| Cc1ccccc1CSc1nnc(CCCCCNC(=O)OC(C)(C)C)o1 | -1.71% (inactive) |
| CCCn1c(C(O)c2ccc(OCC)cc2)nc2ccccc21 (centres undefined) | -3.7% (inactive) |
| O=C(NCCc1ccccn1)c1cc(-c2ccc(Cl)cc2)nc2ccccc12 | -4.89% (inactive) |
| CCOCCCNC(=S)Nc1ccc2nc(N3CCN(CC)CC3)cc(C)c2c1 | -1.07% (inactive) |
| Cc1[nH]c2ccccc2c1/C=N\NC(=O)Cn1nnc(-c2ccccc2)n1 | -0.477% (inactive) |
| COc1cccc(C(=O)Nc2nnc(S(=O)(=O)N3CCCCC3)s2)c1 | -1.34% (inactive) |
| COc1ccc(C(=O)N/N=C(\C)CC(=O)Nc2ccc(Cl)cn2)cc1 | 28.3% (active) |
| CN(Cc1ccc(F)cc1)C(=O)COc1ccc2ccccc2c1 | 20.1% (inactive) |
| COc1cc(NC(=O)CSc2ccc(-c3cccnc3)nn2)cc(OC)c1 | -2.34% (inactive) |
| Cc1cccc(CN2CCC(n3nccc3NC(=O)c3ccccc3C)CC2)n1 | 2.27% (inactive) |
| CCOc1ccc(/C=N/NC(=O)C(C)Sc2ccccn2)cc1OCC (centres undefined) | -2.71% (inactive) |
| CCC(C)N(C)C1CCN(C(=S)Nc2ccc(OC)cc2)CC1 (centres undefined) | 2.11% (inactive) |
| O=C(N/N=C/c1ccc(OCC2COCCO2)cc1)c1ccc(Br)cc1 (centres undefined) | 3.9% (inactive) |
| CSCC[C@H](NC(=O)OC(C)(C)C)C(=O)N/N=C/c1cc2ccc(C)cc2nc1Cl | -2.35% (inactive) |
| CCOC(=O)Cc1csc(NC(NC(=O)OCC)(C(F)(F)F)C(F)(F)F)n1 | -0.89% (inactive) |
| CCc1ccc(NC(=O)CN2C(=O)CSC2=O)cc1 | 24.5% (active) |
| COC(=O)c1ccccc1NC(=O)c1ccccc1NS(C)(=O)=O | -1.19% (inactive) |
| Cc1cccc(C(=O)Nc2ccccc2C(=O)NCc2cccnc2)c1 | -1.87% (inactive) |
| Cc1cc(C)cc(NC(=O)N2CCCCCCC2)c1 | -5.05% (inactive) |
| Cc1ccc(-c2nc3c(cnn3-c3ccccc3)c(=O)o2)cc1 | -3.4% (inactive) |
| Cc1nc(C(=O)Nc2ccc(Cl)cc2)sc1C1(C)CC(c2ccccc2)=NO1 (centres undefined) | 9.03% (inactive) |
| COC(c1ccccc1)(c1ccccc1)C(Oc1nc(C)cc(C)n1)C(=O)O (centres undefined) | -1.54% (inactive) |
| O=C(COc1ccccc1[N+](=O)[O-])NC1CC1 | 1.49% (inactive) |
| O=C(Nc1ccc(NC(=O)c2ccccc2F)cc1)c1ccccc1F | 12.7% (inactive) |

| SMILES | max response |
| --- | --- |
| COc1ccc(C2=NN(c3ccccc3)C(c3cccs3)C2)cc1 (centres undefined) | 0.803% (inactive) |
| NNc1nc2c(Cl)cccc2s1 | 53.2% (active) |
| CC1CCN(S(=O)(=O)c2nnc(NC(=O)COc3ccccc3F)s2)CC1 | -2.77% (inactive) |
| O=C(N/N=C/c1ccccc1O)C1CCCC1 | 28% (active) |
| Cn1c(SCC(=O)N2CCCC2)nnc1-c1cccs1 | 11.6% (inactive) |
| Oc1ccccc1CN1CCN(C(c2ccccc2)c2ccccc2)CC1 | 2.23% (inactive) |
| O=C(CCN1C(=O)[C@@H]2Cc3ccccc3CN2C1=O)NCCc1ccccc1 | -1.26% (inactive) |
| CCOc1ccc(N2C(=O)CC(N(CCc3ccc(OC)c(OC)c3)C(=S)Nc3ccccc3)C2=O)cc1 (centres undefined) | 8.04% (inactive) |
| CCNC(=S)NNC(=O)c1ccc2ncccc2c1 | 23.2% (inactive) |
| COc1ccc(/C=N/Nc2ncnc3sc4c(c23)CCCC4)cc1O | 27.5% (active) |
| O=[N+]([O-])c1ccc(N(CCO)Cc2ccccc2)c([N+](=O)[O-])c1 | -2.22% (inactive) |
| Cc1onc(-c2ccccc2Cl)c1C(=O)OCC(=O)c1ccccc1 | 38.6% (active) |
| Cc1cc2cc(CNC(=O)c3cccs3)ccc2[nH]1 | 24.1% (active) |
| Cc1nn2c(c1-c1ccccc1)N=C(c1ccco1)CC2c1ccccc1 (centres undefined) | 20.9% (active) |
| CCOc1cccc(NC(=O)CC#N)c1 | -0.681% (inactive) |
| Cc1ccc(OCc2n[nH]c(=S)n2-c2ccc(C)cc2)cc1 | -1.5% (inactive) |
| COc1cc(OC)c(C(=O)NC2CC(C)(C)NC(C)(C)C2)cc1OC | -1.33% (inactive) |
| CC(/C=N/NC(=O)c1ccncc1)=C\c1ccco1 | 10.3% (inactive) |
| NC(=O)Nc1cccc(C(F)(F)F)c1 | 0.977% (inactive) |
| COC(=O)c1cccc(C(=O)N2CCCC(Nc3ccc4c(c3)OCCO4)C2)c1 (centres undefined) | -1.68% (inactive) |
| COc1ccc(S(=O)(=O)n2nc(C)c(S(=O)(=O)N3CCOCC3)c2C)cc1 | -1.99% (inactive) |
| CCOC(=O)NN1C(=O)c2ccccc2NC1c1ccccc1O (centres undefined) | -0.209% (inactive) |
